FBW7 activator – human FBW7 E3 ligase activation, primary screen; Q969H0; hit rate 0.13% among 650,000; normalized activity (activation), % at 26.1 µM; AlphaScreen FBW7–phospho-cyclin E peptide binding, activator screen; in the data active = normalized activity above about 1.9%;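 note: purified mutant Fbw7 with reduced substrate affinity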
Target sequence (Q969H0 whole entry, looked up): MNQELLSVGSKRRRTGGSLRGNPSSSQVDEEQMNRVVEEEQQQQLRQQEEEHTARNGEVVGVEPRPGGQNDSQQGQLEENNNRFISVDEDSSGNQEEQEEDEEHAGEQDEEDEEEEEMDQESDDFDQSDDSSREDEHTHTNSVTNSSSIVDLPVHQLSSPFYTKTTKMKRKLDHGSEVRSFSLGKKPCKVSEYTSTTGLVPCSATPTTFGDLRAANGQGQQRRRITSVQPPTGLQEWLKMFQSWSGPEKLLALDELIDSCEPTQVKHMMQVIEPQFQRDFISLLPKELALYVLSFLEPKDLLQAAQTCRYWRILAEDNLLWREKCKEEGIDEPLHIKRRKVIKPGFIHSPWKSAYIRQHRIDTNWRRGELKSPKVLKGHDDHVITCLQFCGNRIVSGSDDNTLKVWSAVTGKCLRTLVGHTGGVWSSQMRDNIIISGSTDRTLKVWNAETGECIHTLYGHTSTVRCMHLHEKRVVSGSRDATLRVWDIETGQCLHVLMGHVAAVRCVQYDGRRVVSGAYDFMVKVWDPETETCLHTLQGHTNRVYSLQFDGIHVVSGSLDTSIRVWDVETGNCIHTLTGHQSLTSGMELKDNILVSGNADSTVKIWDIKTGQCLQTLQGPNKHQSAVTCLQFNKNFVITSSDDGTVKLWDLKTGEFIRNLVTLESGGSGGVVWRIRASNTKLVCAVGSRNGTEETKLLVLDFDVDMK
MITF inh – blocks human microphthalmia-associated transcription factor; O75030; AlphaScreen MITF homodimerization, bead proximity signal; hit rate 0.91% among 650,000; inhibition, % at 2.6 µM; in the data active = inhibition above about 50%;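 note: 0% = vehicle wells with protein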
GPR151 activ – human GPR151 activation; AID 1508602; Q8TDV0; PathHunter beta-arrestin GPR151 cells, luminescence; hit rate 1% among 650,000; activation, % at 11.2 µM; in the data active = activation above about 4.9%;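 note: 0% = median of compound wells and 100% = cells with positive control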
TEAD-YAP inh – TEAD-YAP interaction inhibition; HEK-TIYL cells, TEAD-Gal4/YAP UAS-luciferase luminescence; AID 1259422; hit rate 1.4% among 640,000; inhibition, % at 9.12 µM; in the data active = inhibition above about 32%;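 note: 0% = median of test compound wells and 100% = reference inhibitor wells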
An asterisk follows results filed as active; . = no result given. Most compounds without a hit are left out; they make up all but 3.5% or so of the library.

SMILES | FBW7 activator | MITF inh | GPR151 activ | TEAD-YAP inh
O=C1C[C@@H](O)[C@@H](O)[C@@H]2[C@@H]3C(=O)N(c4ccc(F)cc4F)C(=O)[C@@H]3CC[C@@H]12 | 0 | 8 | -1 | .
CC(C)(C)NS(=O)(=O)Cc1ccc(Cl)cc1 | 0 | -9 | 1 | 2
CN1CC(=O)N2CCN(Cc3cnn(-c4cccc(Cl)c4)c3)C[C@@H]2C1=O | 0 | 7 | -2 | 11
COc1cc(C2C=C(c3ccc(C)cc3)Nc3ncnn32)cc(OC)c1OC (stereo not drawn) | 0 | 8 | -2 | 62*
O=C1CC(N2CCN(C(c3ccccc3)c3ccccc3)CC2)C(=O)N1c1ccccc1 (stereo not drawn) | 0 | 7 | 0 | -1
CC(=O)n1c2c(c3ccccc31)OC(N)=C(C#N)C2c1cc(Br)ccc1F (stereo not drawn) | 0 | 2 | 0 | 61*
CCC(=O)N1c2ccccc2NC2=C(C(=O)CC(c3cc(OC)c(OC)c(OC)c3)C2)C1c1ccc(OC)c(OC)c1 (stereo not drawn) | 1 | 12 | 0 | -8
COCCCNC(=O)Nc1nnc(N(C)Cc2ccccc2)s1 | 0 | -2 | 1 | 1
Nc1nonc1C(=O)N/N=C/c1ccccc1O | 0 | 63* | -3 | 2
COc1cc(C)c2c(c1)oc(=O)c1ccccc12 | 2.2* | 22 | 3 | -6
CC1C(=O)Nc2ccc(-c3csc(N)n3)cc21 (stereo not drawn) | 0 | 0 | -1 | 4
C=CCNC(=O)/C(=C\C=C\C)NC(=O)c1ccccc1 | 0 | -8 | -1 | -1
C[C@@H](c1ccccc1)n1c(=O)[nH]c2ncc(-c3ccc(C(=O)N4CCOCC4)cc3)nc21 | 2.0* | 12 | 1 | -8
NC1=C/C(=N\S(=O)(=O)c2ccccc2)c2ccccc2C1=O | 0 | 10 | 0 | 96*
COc1ccccc1CNc1ncnc2sc(C)c(C)c12 | 0 | -1 | 1 | 2
COc1ccc2c(c1)c(=O)oc1cc(OCC(=O)N(C)c3ccccc3)ccc12 | 1 | 52* | 0 | 0
O=C1N/C(=N\N=C/c2ccc3c(c2)OCO3)S/C1=C/c1ccc(O)cc1 | 1 | -5 | 0 | 49*
COCCn1c(C)cc(C(=O)CN2C(=O)NC(C)(c3ccc(C(C)(C)C)cc3)C2=O)c1C (stereo not drawn) | 0 | 2 | 1 | 36*
COc1ccc2c(c1OC)C(=O)OC2Nc1cccc(NC(C)=O)c1 (stereo not drawn) | 1 | 9 | 0 | -2
CC(C)(C)C(=O)Nc1ccc(NC(=O)c2cccs2)nc1 | 0 | 4 | -4 | 94*
Cc1cncc2cccc(S(=O)(=O)N3CCCN(C(=O)CN)C[C@@H]3C)c12 | 0 | 16 | 1 | 36*
CC(C)CC(=O)Nc1c(C(=O)Nc2ccc3c(c2)OCO3)oc2ccccc12 | 0 | 1 | 1 | -1
O=C(NCc1ccccc1)C(=Cc1cccc(O)c1)C(=O)NCc1ccccc1 | 0 | 5 | 0 | 35*
NC(=O)c1ccc(Nc2ncc(Cl)c(-c3ccccc3)n2)cc1 | 2.6* | 18 | 0 | -6
COc1ccc(/C=C2\C=C(c3ccccc3)N(c3ccccc3)C2=O)cc1 | 0 | 4 | 1 | -48
SMILES | FBW7 activator | MITF inh | GPR151 activ | TEAD-YAP inh
CCC1(CCC(=O)NCCCn2nnc3ccccc32)CCC(=O)N1 (stereo not drawn) | 0 | -1 | -1 | 14
NS(=O)(=O)c1ccc(CCNC(=O)c2ccccc2Cl)cc1 | 0 | -6 | 1 | 2
Cc1ccc(-c2cccc3cnc(Nc4cccc(C(=O)N5CCCC5)c4)nc23)cn1 | 0 | 18 | 2 | 25
COc1cccc(OC)c1C(=O)N1CCCCCC1 | 0 | -2 | 2 | 1
C/C(=C\c1ccco1)CN1CCc2nnc(CNC(=O)CCc3cccnc3)n2CC1 | 0 | 18 | -2 | -1
O=C(N/N=C/c1ccccc1O)c1n[nH]c2c1CCCC2 | -2 | 4 | -3 | 33*
OCc1ccc(-c2cnc3ccc(NCc4cccs4)nn23)cc1 | 0 | -8 | -1 | 35*
COc1ccc(N2C(=O)C3C(c4cccc(Br)c4)OC4(C(=O)c5ccccc5C4=O)C3C2=O)cc1 (stereo not drawn) | 0 | 81* | 0 | 5
COc1ccc(S(=O)(=O)N2CCN(CCCc3ccccc3)CC2)cc1 | 0 | 47 | -1 | 2
Oc1ccc(CCNc2nc(Nc3ccncc3)nc3c2ncn3-c2ccccc2)cc1 | 0 | -4 | 1 | 56*
CC1=NN(c2cccc(F)c2)C(=O)C1 | -1 | -9 | -1 | 3
Cc1ncc(CO)c(/C=N/Nc2cccc(Cl)n2)c1O | 0 | 6 | 1 | -13
OCCNc1nc(Nc2ccccn2)nc2c1ncn2-c1ccccc1 | 0 | 8 | 0 | 34*
CCCS(=O)(=O)N1CCN(Cc2cccc(F)c2)CC1 | 0 | 45 | 2 | -9
O=C(Nc1nccs1)c1cn(-c2ccccc2)nc1-c1ccc(Br)cc1 | 0 | 5 | -1 | 17
COc1ccc(/C=N/Nc2ccc([N+](=O)[O-])cc2[N+](=O)[O-])c(O)c1 | 1 | 1 | -1 | 13
c1cc(-c2ocnc2-c2ccc3cn[nH]c3c2)cc(Nc2ccc(N3CCOCC3)cc2)n1 | 0 | -4 | 1 | 58*
COc1ccc(CCN2C(=O)CSC2c2ccc(C(C)C)cc2)cc1OC (stereo not drawn) | 0 | -3 | 2 | 40*
O=C1CCC(C(=O)NCC2CCC3(CCN(Cc4ccc(F)cc4)CC3)O2)=NN1 (stereo not drawn) | 0 | -7 | 1 | 0
COc1ccc(/C=C2\C=C(c3ccccc3)N(c3ccc(C)cc3Br)C2=O)cc1 | 0 | 1 | -1 | 47*
Cn1c(=O)c2c(nc(-n3ccnc3)n2Cc2ccc(Cl)cc2Cl)n(C)c1=O | 1.9* | 4 | 1 | -17
Cc1ccc(C(=O)Nc2cccc(OC(=O)c3cc(S(=O)(=O)N4CCOCC4)ccc3Cl)c2)cc1 | 0 | 1 | -6 | 83*
CCOCCCNC(=O)c1cc(CC(C)c2ccccc2)no1 (stereo not drawn) | 1 | 0 | 0 | 3
Cc1ccc(/C(N)=N/OC(=O)Cc2cccc3ccccc23)cc1 | 0 | -3 | 1 | 4
Cc1cc(C)nc(NS(=O)(=O)c2ccc(NC(=O)c3cccc4ccccc34)cc2)n1 | 0 | -1 | 1 | 1
SMILES | FBW7 activator | MITF inh | GPR151 activ | TEAD-YAP inh
c1cncc(-c2nc(NCCCn3ccnc3)cc(-c3ccncc3)n2)c1 | -1 | 13 | -1 | 13
COc1cc(/C=C(\C#N)c2nc3ccccc3[nH]2)c(Br)cc1O | 1 | 21 | -2 | 41*
Cc1nc2ncnn2c(NCc2ccc(F)cc2)c1C | 1 | 17 | 5 | 45*
Cc1ccn2cc(-c3cccc(Cl)c3)nc2c1 | 0 | 18 | -7 | -29
COc1cc(C=O)ccc1OCc1nnnn1-c1ccccc1 | 2.0* | 17 | -1 | 11
Cc1cc(OCCCN2CCNCC2)cc(C(C)C)c1 | 0 | 38 | -1 | -4
CC1CCCCC12NC(=O)N(Cc1ccc(F)cc1Cl)C2=O (stereo not drawn) | 0 | -1 | 0 | -8
Cc1ccc(N2C(=O)C(Cl)=C(Nc3cc(Cl)ccc3O)C2=O)cc1 | 0 | 13 | -2 | 41*
Cc1sc(NC(=O)c2ccncc2)nc1-c1ccc2c(c1)CCN2C(=O)C1CC1 | 0 | -13 | 0 | 38*
Cn1c(=O)cc(N2CCCC2)n(Cc2ccc(F)cc2F)c1=O | 0 | 10 | -1 | 1
Cc1cc(C(=O)COC(=O)c2cccc(NS(C)(=O)=O)c2)c(C)n1Cc1ccccc1 | 0 | -6 | 0 | 57*
